Test results published in PubChem BioAssay (NCI).
About 83,000 compounds went through this panel and 20% of them were active in at least one assay; those are over-represented in the sample as a whole.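 Results are percent growth after 48 hours of single-concentration exposure. 100 means growth as in untreated cells, lower positive values show inhibition; negative values down to -100 show cell death.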 Values without a mark were called inactive. Calls of active or inactive are those of the source. How the source made its calls: active means growth percent below 10; inactive means the rest.

Legend:
Assay in all cases: NCI-60 one-dose screen, 48 h (100 = growth as untreated, 0 = no growth, -100 = all killed)
Conditions in all cases: 10 µM unless noted
[1] = tested on: SR leukemia
[2] = tested on: RPMI-8226 leukemia
[3] = tested on: OVCAR-8 ovarian
[4] = tested on: OVCAR-5 ovarian
[5] = tested on: OVCAR-4 ovarian
[6] = tested on: SK-OV-3 ovarian
[7] = tested on: IGROV1 ovarian
[8] = tested on: OVCAR-3 ovarian
[9] = tested on: HS 578T breast
[10] = tested on: NCI/ADR-RES ovarian
[11] = tested on: T-47D breast
[12] = tested on: BT-549 breast
[13] = tested on: MDA-MB-435 melanoma
[14] = tested on: MCF7 breast
[15] = tested on: HCT-116 colon
[16] = tested on: HCC-2998 colon
[17] = tested on: KM12 colon
[18] = tested on: SW-620 colon

Cn1cc(C(=O)c2nc(-c3c[nH]c4ccc(F)cc34)no2)c2cc(F)ccc21
growth [1]: 48.1% | growth [2]: 98.8% | growth [3]: 95.9% | growth [4]: 95.5% | growth [5]: 97.5% | growth [6]: 83.6% | growth [7]: 66.8% | growth [8]: 97.4% | growth [9]: 91.3% | growth [10]: 84% | growth [11]: 92.1% | growth [12]: 92.5% | growth [13]: 64% | growth [14]: 58.1% | growth [15]: 99.8% | growth [16]: 97.4% | growth [17]: 79.2%

CC(C)(C)c1cc(/C=N\NC(=O)/C=C/C=C/c2ccc3c(c2)OCO3)c(O)c(C(C)(C)C)c1
growth [1]: 6.69% (active) | growth [2]: 80.6% | growth [3]: 75.3% | growth [4]: 89.3% | growth [5]: 34.8% | growth [6]: 100% | growth [7]: 70.3% | growth [8]: 75.6% | growth [9]: 13.6% | growth [10]: 66.1% | growth [11]: 35% | growth [12]: 92.9% | growth [13]: 86.4% | growth [14]: 61.3% | growth [15]: 87.7% | growth [16]: 89.2% | growth [17]: 75.1%

C=C(C)C1CC(O)C2(C)CCCC3C2C1CC(C)C3(C)CC/C(C)=C/C(O)C1CCC(=O)c2c(OC)cc(OC)cc21 (configuration not stated)
growth [1]: 26.6% | growth [2]: 6.09% (active) | growth [3]: 41.6% | growth [4]: 86.9% | growth [5]: 23.3% | growth [6]: 51% | growth [7]: 50.9% | growth [8]: 32.7% | growth [9]: 61.6% | growth [10]: 45.9% | growth [11]: 37.2% | growth [12]: 60.4% | growth [13]: 41.7% | growth [18]: 47.1% | growth [15]: 28.5% | growth [16]: 76.9% | growth [17]: 40.9%

O=C1c2cccc3cccc(c23)C(=O)N1CCCCN1CCN(CCCCOc2ccc(-c3nc4ccc(N5CCOCC5)cc4[nH]3)cc2)CC1
growth [1]: -65% (active) | growth [2]: 32.4% | growth [3]: 22% | growth [4]: 109% | growth [5]: 79.4% | growth [6]: 95.9% | growth [7]: 68.9% | growth [8]: 100% | growth [9]: 86.6% | growth [10]: 76.6% | growth [11]: 77.2% | growth [12]: 91.7% | growth [13]: 88.3% | growth [18]: 95.1% | growth [14]: 74.1% | growth [17]: 92.1%

CSc1ccc(-c2ccccc(=O)c2O)cc1
growth [1]: 5.18% (active) | growth [2]: 10.1% | growth [3]: 14.6% | growth [4]: 52.9% | growth [5]: 32.5% | growth [6]: 11.8% | growth [7]: 12.7% | growth [8]: 25.1% | growth [9]: 56.4% | growth [10]: 5.46% (active) | growth [11]: 27% | growth [12]: 29.7% | growth [13]: 23.5% | growth [14]: 15.8% | growth [15]: 20% | growth [16]: 44% | growth [17]: 23.1%

COC(=O)c1ccc(NC(=O)c2ccc(-c3cccc([N+](=O)[O-])c3)o2)cc1
growth [1]: 114% | growth [2]: 102% | growth [3]: 103% | growth [4]: 109% | growth [5]: 92.7% | growth [6]: 98.1% | growth [7]: 91.6% | growth [8]: 101% | growth [9]: 92.2% | growth [10]: 99% | growth [11]: 96.4% | growth [12]: 98.9% | growth [13]: 101% | growth [14]: 76.8% | growth [15]: 96% | growth [16]: 102% | growth [17]: 102%

COc1ccc(/C=C\c2cc(OC)c(OC)c(OC)c2)cc1OCC(=O)Nc1ccc2nc(C)sc2c1
growth [1]: 12.2% | growth [2]: -8.5% (active) | growth [3]: 9.11% (active) | growth [4]: 112% | growth [5]: 43% | growth [6]: 78.5% | growth [7]: 25.2% | growth [8]: 41.6% | growth [9]: 36.4% | growth [10]: 0.808% (active) | growth [11]: 6.4% (active) | growth [13]: -3.48% (active) | growth [18]: 38% | growth [14]: 20.6% | growth [15]: 23.4% | growth [16]: 86.1% | growth [17]: 19%

CCOC(=O)c1c(CN2CCN(C)CC2)nc2ccc(Cl)cc2c1-c1ccccc1
growth [1]: -2.55% (active) | growth [2]: 25.5% | growth [3]: 84% | growth [4]: 69% | growth [5]: 79.4% | growth [6]: 90.7% | growth [7]: 50.1% | growth [8]: 76.8% | growth [9]: 61% | growth [10]: 68.7% | growth [11]: 74.3% | growth [12]: 58.5% | growth [13]: 53.5% | growth [14]: 47.6% | growth [15]: 63.7% | growth [16]: -0.061% (active) | growth [17]: 76.2%

Oc1cccc2ccc(N/N=C/c3cc(CN4CCOCC4)c(O)c4ncccc34)nc12
growth [1]: 2.95% (active) | growth [2]: 16.2% | growth [3]: 13% | growth [4]: 28.3% | growth [5]: 14.2% | growth [6]: -14.9% (active) | growth [7]: 18.7% | growth [8]: 23.2% | growth [9]: 36.3% | growth [10]: 2.84% (active) | growth [11]: 26.9% | growth [12]: 18.4% | growth [13]: 23.8% | growth [18]: 26.2% | growth [15]: 23.5% | growth [16]: 26.6% | growth [17]: 13.7%

COC(=O)c1cccc(NC(=O)c2ccc(-c3cccc(N)c3)o2)c1
growth [1]: 95.8% | growth [2]: 78.8% | growth [3]: 75.7% | growth [4]: 107% | growth [5]: 101% | growth [6]: 105% | growth [7]: 100% | growth [8]: 107% | growth [9]: 92.2% | growth [10]: 99.7% | growth [11]: 88.1% | growth [13]: 98.8% | growth [18]: 104% | growth [14]: 92.4% | growth [15]: 108% | growth [16]: 101% | growth [17]: 98%

CCOC(=O)c1csc(NC(=O)COc2cccc(/C=C3\CSc4ccccc4C3=O)c2)n1
growth [1]: -86.4% (active) | growth [2]: -71.2% (active) | growth [3]: 20.3% | growth [4]: 56.4% | growth [5]: 83.6% | growth [6]: 35% | growth [7]: 1.28% (active) | growth [8]: -25.7% (active) | growth [9]: -11% (active) | growth [10]: 44.1% | growth [11]: 73.8% | growth [12]: -88% (active) | growth [13]: 17.9% | growth [18]: -65.5% (active) | growth [15]: 4.95% (active) | growth [16]: -31.8% (active) | growth [17]: -64.4% (active)

Cc1ccc2c(C(C[N+](=O)[O-])c3ccco3)c(-c3ccccc3)[nH]c2c1 (configuration not stated)
growth [1]: 24% | growth [2]: 27.4% | growth [3]: 48.1% | growth [4]: 54.9% | growth [5]: 64.2% | growth [6]: 21.7% | growth [7]: 29% | growth [8]: 14.2% | growth [9]: 16.2% | growth [10]: 7.41% (active) | growth [11]: 16.1% | growth [13]: -34% (active) | growth [18]: 17.1% | growth [14]: 16.5% | growth [15]: 19.6% | growth [16]: 70% | growth [17]: 20.2%

CCCCC[C@H]1C/C=C2/C(=O)C=C[C@@H]2C/C=C\CCCC(=O)O1
growth [1]: -3.55% (active) | growth [2]: -13.4% (active) | growth [3]: 5.97% (active) | growth [4]: -9.16% (active) | growth [5]: 14.1% | growth [6]: -11.6% (active) | growth [7]: -42.8% (active) | growth [8]: -58.8% (active) | growth [9]: 23.3% | growth [10]: 10.3% | growth [11]: -2.9% (active) | growth [12]: -11.2% (active) | growth [13]: -26.7% (active) | growth [18]: 0.0064% (active) | growth [15]: -67.6% (active) | growth [17]: -83.6% (active)

COc1ccc(-n2nc(C)c3c(Nc4ccc(NC(=O)Nc5c(Cl)cccc5Cl)cc4)ncnc32)cc1
growth [1]: 32.2% | growth [2]: 50.7% | growth [3]: 56% | growth [4]: 97.8% | growth [5]: 60.9% | growth [6]: 83.3% | growth [7]: 71.7% | growth [8]: 40.8% | growth [9]: 71.7% | growth [10]: 55.9% | growth [11]: 40% | growth [12]: 57.9% | growth [13]: 49.1% | growth [18]: 48.6% | growth [15]: 25% | growth [16]: 51% | growth [17]: 18%

C#CCOc1ccc2ncnc(N3CCC(NC(=O)CCl)CC3)c2c1
growth [1]: 62.6% [8.25 µM] | growth [2]: 44.4% [8.25 µM] | growth [3]: 76.3% [8.25 µM] | growth [4]: 100% [8.25 µM] | growth [5]: 36.5% [8.25 µM] | growth [6]: 69.6% [8.25 µM] | growth [7]: 51.4% [8.25 µM] | growth [8]: 68.2% [8.25 µM] | growth [9]: 46.7% [8.25 µM] | growth [10]: 88.2% [8.25 µM] | growth [11]: 71% [8.25 µM] | growth [12]: 64.2% [8.25 µM] | growth [13]: 68.1% [8.25 µM] | growth [14]: 51.9% [8.25 µM] | growth [15]: 56.5% [8.25 µM] | growth [16]: 107% [8.25 µM] | growth [17]: 96.5% [8.25 µM]

CN1C(=O)C2(SCC(C(=O)NCc3ccccc3)N2C(=O)C2CCCCC2)c2ccccc21 (configuration not stated)
growth [1]: 83.3% | growth [2]: 95% | growth [3]: 92% | growth [4]: 105% | growth [5]: 88.1% | growth [6]: 114% | growth [7]: 88% | growth [8]: 90.5% | growth [9]: 89.3% | growth [10]: 94.2% | growth [11]: 101% | growth [12]: 98.3% | growth [13]: 81.2% | growth [18]: 91.8% | growth [15]: 96.2% | growth [16]: 109% | growth [17]: 92.1%

Cc1ccc2oc(=O)cc(C3c4ccc([nH]4)C(c4cc(=O)oc5ccc(C)cc45)c4ccc([nH]4)C(c4cc(=O)oc5ccc(C)cc45)c4ccc([nH]4)C(c4cc(=O)oc5ccc(C)cc45)c4ccc3[nH]4)c2c1 (configuration not stated)
growth [1]: -36.5% (active) | growth [2]: -21.3% (active) | growth [3]: -47.8% (active) | growth [4]: -11.7% (active) | growth [5]: -6.02% (active) | growth [6]: -30.7% (active) | growth [7]: -20.1% (active) | growth [8]: -65% (active) | growth [9]: -37% (active) | growth [10]: -25% (active) | growth [11]: -28.5% (active) | growth [12]: -49.8% (active) | growth [13]: -76.1% (active) | growth [14]: -20.9% (active) | growth [15]: -78.9% (active) | growth [16]: -68.9% (active) | growth [17]: -73.9% (active)
